Source: PubChem
HTR5A inv ag: HTR5A inverse agonists in luminescence cell assay, primary screen, counter-screen for OPRM1-OPRD1 heterodimer inverse agonist project, full-deck HTS; 5-hydroxytryptamine receptor 5A (Homo sapiens), P47898; 340,000 compounds, 0.083% hits; HTR5A cell line, inverse agonism; inhibition, % at 9.3 µM; AID 504634, 2011; in the data active means inhibition mostly above about 23%, no sharp cut-off; inactive means mostly below about 18%;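 further: 0% = cells with DMSO and 100% = no-cell wells with DMSO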
MOR-DOR inv ag: inverse agonists of MOR-DOR heterodimerization, primary screen, cell-based, luminescence | inhibition, % at 9.3 µM | cell-based MOR-DOR heterodimer luminescence, inverse agonism | 340,000 compounds, 0.21% hits | AID 504357, 2011 | Mu-type opioid receptor (Homo sapiens) + Delta-type opioid receptor (Homo sapiens), …; in the data active means inhibition above about 22%, passing the limit was not always enough;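 further: 0% = cells with DMSO and 100% = wells without cells with DMSO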
Target sequence (P35372 whole entry, looked up): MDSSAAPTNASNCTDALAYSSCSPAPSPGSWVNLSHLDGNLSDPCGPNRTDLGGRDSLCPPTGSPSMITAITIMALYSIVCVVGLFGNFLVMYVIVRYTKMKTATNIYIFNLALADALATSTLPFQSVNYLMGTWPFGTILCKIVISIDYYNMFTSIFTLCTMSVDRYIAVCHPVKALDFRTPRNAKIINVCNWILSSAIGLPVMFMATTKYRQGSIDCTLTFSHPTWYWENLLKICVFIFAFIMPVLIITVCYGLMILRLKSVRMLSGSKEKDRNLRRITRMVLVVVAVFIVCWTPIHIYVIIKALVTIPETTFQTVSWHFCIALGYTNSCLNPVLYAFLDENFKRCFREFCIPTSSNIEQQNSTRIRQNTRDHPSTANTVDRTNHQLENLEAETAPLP
Target sequence (P41143 whole entry, looked up): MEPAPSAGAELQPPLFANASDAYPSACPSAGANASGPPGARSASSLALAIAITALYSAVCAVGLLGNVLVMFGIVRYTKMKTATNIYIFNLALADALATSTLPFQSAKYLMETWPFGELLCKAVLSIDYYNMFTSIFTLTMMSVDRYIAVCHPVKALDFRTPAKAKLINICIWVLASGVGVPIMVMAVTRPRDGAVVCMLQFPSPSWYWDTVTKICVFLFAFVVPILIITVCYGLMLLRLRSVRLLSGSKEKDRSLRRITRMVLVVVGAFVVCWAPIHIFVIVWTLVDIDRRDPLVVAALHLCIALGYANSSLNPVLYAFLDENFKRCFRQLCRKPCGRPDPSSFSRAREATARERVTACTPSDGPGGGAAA
MOR-DOR ag-1: agonists of OPRM1-OPRD1 heterodimerization, primary screen, cell-based, luminescence; Mu-type opioid receptor (Homo sapiens) + Delta-type opioid receptor (Homo sapiens), …; cells; activation, % at 9.3 µM; 340,000 compounds, 0.3% hits; AID 504326, 2011;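 further: 0% = vehicle-treated cells and 100% = reference agonist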
HTR5A ag: HTR5A agonists in luminescence cell assay, primary screen, counter-screen for OPRM1-OPRD1 heterodimer agonist project, full-deck HTS; 5-hydroxytryptamine receptor 5A (Homo sapiens), P47898; cell-based; activation, % at 9.3 µM; 340,000 compounds, 0.61% hits; in the data active means activation mostly above about 9.5%, no sharp cut-off; inactive means mostly below about 7.6%;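 further: 0% = cells with vehicle only and 100% = reference agonist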
MOR-DOR ag-2: OPRM1-OPRD1 heterodimerization promoters, counter-screen for HTR5A agonist project, cell-based, luminescence; shares compounds with HTR5A ag; U2OS counter-screen cells, complementation luminescence, 3 h; activation, % at 9.3 µM; 800 compounds, 13% hits
HTR5A ag confirm: HTR5A agonists, retest of hits, confirmation, cell-based, luminescence; shares compounds with HTR5A ag; HTR5A agonist cell assay; activation, % at 9.3 µM; 800 compounds, 17% hits; AID 504915, 2011; in the data active means activation above about 17%;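 further: 0% = cells with vehicle only and 100% = full reference agonist response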
Starred values were filed as active, the others as inactive; · = not tested or not shown; ! = a repeat was not active. Only some compounds are listed: those with a hit (about 1.1% of all), similar ones and a draw of the others. Unless noted, no stated cut-off is given here; in the data, active means activation above about 18%; inactive means the rest.

SMILES | HTR5A inv ag | MOR-DOR inv ag | MOR-DOR ag-1 | HTR5A ag | MOR-DOR ag-2 | HTR5A ag confirm
Cc1cccc(Nc2nc(N)nc(CCl)n2)c1 | -69 | 1 | 0 | 20* | 21* | 31*
O=C(CSc1ccc2ccccc2n1)c1ccc2c(c1)OCO2 | -121 | -1 | 0 | 40* | 5 | 53*
CCOC(=O)C1=C(COC(=O)c2ncc(Cl)c(Cl)c2Cl)NC(=O)NC1C (configuration not stated) | 6 | -9 | 1 | 1 | · | ·
NNS(=O)(=O)c1ccc(Sc2ccccn2)c([N+](=O)[O-])c1 | 15 | 15 | -3 | 15* | 0 | 13
COc1cc(/C=C2\COC/C(=C\c3ccc(O)c(OC)c3)C2=O)ccc1O | 16 | 3 | -1 | -7 | · | ·
CC1CCC(C(C)C)C(OC(=O)Cn2c(-c3ccc(Br)cc3)[n+](C)c3ccccc32)C1 (configuration not stated) | -43 | -9 | 2 | 17* | 50*! | 4
CCN(c1ccccc1)S(=O)(=O)c1c(C)noc1C | -1 | -3 | 0 | 3 | · | ·
CCC(=O)N1CCN(c2ccccc2NC(=S)NC(=O)c2ccco2)CC1 | 5 | 13 | -3 | -1 | · | ·
C1CCC(c2nn3c(-c4n[nH]c5c4CCC5)nnc3s2)CC1 | -3 | 1 | 0 | 1 | · | ·
O=C(NCCc1c[nH]c2ccccc12)C(=O)NCC1OCCCN1S(=O)(=O)c1cc(F)ccc1F (configuration not stated) | -151 | 14 | -3 | 36* | -1 | -11
CN(c1ccccc1)S(=O)(=O)c1cccc(C(=O)NCCc2c[nH]c3ccccc23)c1 | -73 | 8 | -2 | 27* | 57* | 1
Cc1ccc2nc(/C(C#N)=C\c3ccc(N4CCOCC4)o3)[nH]c2c1 | -7 | -15 | 3 | 3 | · | ·
Cc1oc(-c2ccc(Cl)cc2)nc1CN1CCC(C(=O)N2CCN(Cc3ccccc3)CC2)CC1 | -43 | -26 | 5 | 16* | 2 | 3
O=c1[nH]cnc(O)c1C(c1ccc(Br)cc1)c1c(O)nc[nH]c1=O | 17 | 10 | -2 | 6 | · | ·
CCn1c(=O)c(C(=O)Nc2ncccc2C)c(O)c2ccccc21 | -43 | 7 | -1 | 16* | 3 | 10
COC(=O)C1CCN(C(=O)COC(=O)CNC(=O)c2ccc(Cl)cc2Cl)CC1 | -12 | -3 | 1 | 5 | · | ·
Cc1cccc2c(=O)n3c(cc12)-c1[nH]c2ccccc2c1CC3 | -57 | -65 | 15 | 15* | 3 | -1
CCc1nc(NC(=O)Cc2csc(C)n2)sc1C(=O)OC | -29 | 10 | -2 | 7 | · | ·
O=C(Nc1ccc(F)cc1)C(NC1CCCCC1)c1ccccc1 (configuration not stated) | 3 | 4 | -1 | -1 | · | ·
CCOC(=O)c1ccc(NS(=O)(=O)c2cc(-c3nnnn3CC)ccc2OC)cc1 | -41 | -12 | 2 | 16* | 20* | 0
CC(C)(C)c1ccc(S(=O)(=O)CCc2ccccn2)cc1 | -67 | 12 | -2 | 24* | 1 | 4
COC(=O)c1c(C(=O)OC)c2n(c1C)Cc1ccccc1C2 | 1 | 6 | -1 | 15* | 0 | 3
NC(=O)c1cc([N+](=O)[O-])ccc1NCc1ccc(C(=O)O)cc1 | 17 | 8 | -1 | -1 | · | ·
COC(=O)/C(C#N)=C/c1c(N2CCN(Cc3ccc4c(c3)OCO4)CC2)nc2c(C)cccn2c1=O | 30 | 9 | -2 | -3 | · | ·
Cc1ccc(-n2ncc3c(NCc4ccc5c(c4)OCO5)ncnc32)c(C)c1 | -10 | -7 | 1 | 15* | 1 | 3
SMILES | HTR5A inv ag | MOR-DOR inv ag | MOR-DOR ag-1 | HTR5A ag | MOR-DOR ag-2 | HTR5A ag confirm
O=C1NC(c2ccccc2)=C(c2nc3ccccc3s2)C(c2ccc(O)cc2)N1 (configuration not stated) | -71 | -23 | 4 | 38* | 13 | 8
CCc1ccc(OCCCC(=O)Nc2ccc(S(=O)(=O)Nc3cc(C)nc(C)n3)cc2)cc1 | 0 | -10 | 1 | 0 | · | ·
COc1ccc(-n2c(C)cc(C(=O)COC(=O)c3ccc(O)cc3O)c2C)cc1 | -12 | -45 | 11 | 15* | 7 | 10
CCCN1C(=O)C(=O)c2cc(C)ccc21 | 25 | 16 | -4 | 2 | · | ·
CCCN1C(=O)c2ccc(C(=O)Nc3ccccc3C(=O)O)cc2C1=O | -2 | 0 | 0 | 1 | · | ·
CCn1c(N2CCN(C(=S)NCCc3ccccc3)CC2)nc2ccccc21 | -38 | 3 | -1 | 31* | 2 | 30*
CCCCCCCCCCOC(=O)Cn1c(COc2ccccc2OC)[n+](C)c2ccccc21 | -53 | -41 | 9 | 14* | 37* | 9
CCCNC(=O)c1ccccc1NC(=O)COc1cccc2c1OC(C)(C)C2 | -67 | 9 | -2 | 27* | 10 | 0
COc1ccc(CCN(C)C(=O)c2c(C)nn(-c3ccccc3)c2C)cc1OC | -2 | 9 | -2 | 0 | · | ·
COc1ccc(O)c(/C=N/NC(=O)CN2CCS(=O)(=O)CC2)c1 | 19 | -9 | 2 | -1 | · | ·
O=C(/C=C/c1ccc(Cl)cc1)N1CCN(Cc2ccccc2)CC1 | 0 | -12 | 3 | 0 | · | ·
CCCCCCCCCCn1c2c(c(=N)c3c1CCC3)CCC2 | -51 | -23 | 4 | 35* | 10 | 13
COc1ccc(CN(C(C)=O)c2ccccc2C(=O)O)cc1 | 6 | 4 | -1 | -2 | · | ·
CC(=O)N/C(=C\c1ccccc1)C(=O)OCc1ccc(F)cc1 | -12 | 13 | -3 | 5 | · | ·
NC1=NC(=O)/C(=C/c2cn(Cc3ccccc3)c3ccccc23)S1 | -19 | -20 | 4 | 16* | 1 | 17*
CCn1c(C)nc2cc(C(=O)N/N=C/c3ccc(O)cc3)ccc21 | 2 | 4 | -1 | 8 | · | ·
O=C(NC1CCCCC1)c1cc2ccccc2cc1O | -47 | -42 | 8 | 17* | 3 | 2
Cc1ccc(-c2nnc3c(C(F)(F)F)nc4ccccc4n23)cc1 | -5 | 20 | -4 | 2 | · | ·
C=CCc1cccc2cc(C(=O)N3CCN(C(=O)c4ccccc4)CC3)c(=O)oc12 | -48 | 2 | 0 | 16* | 0 | -4
NNc1nc(-c2ccccc2)cc(-c2ccccc2O)n1 | 28 | 20 | -4 | -10 | · | ·
